Data from the supplement of paper PMC12645437, “Orthogonal IMiD-Degron Pairs Induce Selective Protein Degradation in Cells” (ACS Chemical Biology, 2025).
In all, about 8,300 sequences were measured (“log2 fold change of degron read counts, EGFP-low vs EGFP+ sorted cells (limma voom), compound-induced degradation”: median about -1.1, highest 2% from about 3.2 on). The sample as a whole holds a higher share of the highest values than the screen did.

T1: CRBN, Q96SW2
T1 chain: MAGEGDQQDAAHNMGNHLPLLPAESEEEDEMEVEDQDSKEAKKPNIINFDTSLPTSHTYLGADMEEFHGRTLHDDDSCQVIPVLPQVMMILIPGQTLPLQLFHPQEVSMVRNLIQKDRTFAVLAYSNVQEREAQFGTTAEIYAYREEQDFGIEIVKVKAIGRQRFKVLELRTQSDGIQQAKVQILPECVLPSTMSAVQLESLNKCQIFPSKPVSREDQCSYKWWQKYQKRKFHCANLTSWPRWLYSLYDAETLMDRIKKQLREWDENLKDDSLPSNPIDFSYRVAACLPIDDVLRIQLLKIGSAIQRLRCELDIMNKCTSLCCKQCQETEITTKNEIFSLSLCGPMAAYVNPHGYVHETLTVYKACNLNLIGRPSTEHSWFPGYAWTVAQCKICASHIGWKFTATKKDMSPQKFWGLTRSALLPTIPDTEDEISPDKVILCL


Target: T1, CRBN, Q96SW2
Test: log2 fold change of degron read counts, EGFP-low vs EGFP+ sorted cells (limma voom), compound-induced degradation; higher = more compound-induced degradation of the degron-EGFP fusion; degrons are variants of IKZF1/3 zinc finger 2; compound dose not given here
Settings: Jurkat, 18 h
[1] = compound: compound 19 (5-tert-butyl-thalidomide)
[2] = compound: compound 22 (5-morpholino-thalidomide)
[3] = compound: compound 33 (diphenyl IMiD analogue)
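Also: pooled lentiviral library of zinc finger degron-EGFP fusions in mCherry-positive Jurkat cells, FACS-sorted after compound exposure, with degron abundance counted by next-generation sequencing.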

Row | Sequence | log2 fold change of degron read counts [1] | log2 fold change of degron read counts [2] | log2 fold change of degron read counts [3] | log2 fold change of degron read counts (compound: thalidomide)
1 | FLCDVCGAYFTQKGNLLRHIKL [46F_47L_49D_50V_52G_53A_54Y_55F_67L_, Q9UKT9] | -2.05 | -2.41 | -1.49 | -1.52
2 | FSCNVCGARFTQKGNLLRHIKL [46F_47S_49N_50V_52G_53A_54R_55F_67L_, Q9UKT9] | 0.49 | 0.453 | -1.03 | -0.0608
3 | FRCNQCGASFTQKGNLLRHIKL [46F_47R_49N_50Q_52G_53A_54S_55F_67L_, Q9UKT9] | -1.71 | -2.14 | -0.702 | -1.17
4 | FDCEICGREFTQKGNLLRHIKL [46F_47D_49E_50I_52G_53R_54E_55F_67L_, Q9UKT9] | -2.21 | -2.29 | -2.42 | -2.31
5 | FHCNVCGAQFTQKGNLLRHIKL [46F_47H_49N_50V_52G_53A_54Q_55F_67L_, Q9UKT9] | -0.612 | 0.00036 | 0.0621 | -0.871
6 | FCCPICGHNFTQKGNLLRHIKL [46F_47C_49P_50I_52G_53H_54N_55F_67L_, Q9UKT9] | -2.22 | -2.17 | -1.7 | -1.28
7 | FYCEQCGAHFTQKGNLLRHIKL [46F_47Y_49E_50Q_52G_53A_54H_55F_67L_, Q9UKT9] | -0.125 | 0.783 | 0.184 | -1.6
8 | FDCPICGANFTQKGNLLRHIKL [46F_47D_49P_50I_52G_53A_54N_55F_67L_, Q9UKT9] | 2.63 | 0.285 | 2.3 | 2.15
9 | FRCPICGANFTQKGNLLRHIKL [46F_47R_49P_50I_52G_53A_54N_55F_67L_, Q9UKT9] | -0.337 | -0.426 | 1.12 | 1.57
10 | FECPICGANFTQKGNLLRHIKL [46F_47E_49P_50I_52G_53A_54N_55F_67L_, Q9UKT9] | 0.136 | -0.0311 | 2.92 | 3.27
11 | FYCPICGANFTQKGNLLRHIKL [46F_47Y_49P_50I_52G_53A_54N_55F_67L_, Q9UKT9] | 3.19 | 3.46 | 2.38 | 1.52
12 | FMCPICGANFTQKGNLLRHIKL [46F_47M_49P_50I_52G_53A_54N_55F_67L_, Q9UKT9] | -0.073 | 1.2 | 2.87 | 1.98
13 | FNCPICGANFTQKGNLLRHIKL [46F_47N_49P_50I_52G_53A_54N_55F_67L_, Q9UKT9] | 2.14 | 0.903 | 0.95 | 0.651
14 | FLCPICGANFTQKGNLLRHIKL [46F_47L_49P_50I_52G_53A_54N_55F_67L_, Q9UKT9] | 0.744 | 0.272 | 1.69 | 1.77
15 | FFCPICGANFTQKGNLLRHIKL [46F_47F_49P_50I_52G_53A_54N_55F_67L_, Q9UKT9] | 2.81 | 3.66 | 1.86 | 1.33
16 | FVCPICGANFTQKGNLLRHIKL [46F_47V_49P_50I_52G_53A_54N_55F_67L_, Q9UKT9] | 0.327 | 2.63 | 1.9 | 2.81
17 | FTCPICGANFTQKGNLLRHIKL [46F_47T_49P_50I_52G_53A_54N_55F_67L_, Q9UKT9] | 0.0113 | 2.63 | 1.93 | 2.85
18 | FQCPICGANFTQKGNLLRHIKL [46F_47Q_49P_50I_52G_53A_54N_55F_67L_, Q9UKT9] | 0.555 | 2.18 | 2.19 | 3.58
19 | FSCPICGANFTQKGNLLRHIKL [46F_47S_49P_50I_52G_53A_54N_55F_67L_, Q9UKT9] | 2.46 | 1.78 | 1.97 | 1.54
